Laboratory results reported in ChEMBL document CHEMBL5724796, “Tm Shift (DSF) assay results for EUbOPEN Chemogenomics Library” (2024).
Residues, ends and D or L forms follow the SMILES beside them. *: point of attachment. Boc = CC(C)(C)OC(=O)*

Tests used:
Conditions in all cases: Compound concentration 20.0 uM
[1] = biological target: Tyrosine-protein kinase ABL1 (Homo sapiens) (UniProt P00519)
[2] = biological target: Bromodomain-containing protein 4 (Homo sapiens) (UniProt O60885)
[3] = biological target: Cyclin-dependent kinase 2 (Homo sapiens) (UniProt P24941)
[4] = biological target: Casein kinase I isoform delta (Homo sapiens) (UniProt P48730)
[5] = biological target: Glycogen synthase kinase-3 beta (Homo sapiens) (UniProt P49841)
[6] = biological target: Mitogen-activated protein kinase 1 (Homo sapiens) (UniProt P28482)
[7] = biological target: T1, Aurora kinase A (Homo sapiens) (UniProt O14965)
T1 sequence (whole entry): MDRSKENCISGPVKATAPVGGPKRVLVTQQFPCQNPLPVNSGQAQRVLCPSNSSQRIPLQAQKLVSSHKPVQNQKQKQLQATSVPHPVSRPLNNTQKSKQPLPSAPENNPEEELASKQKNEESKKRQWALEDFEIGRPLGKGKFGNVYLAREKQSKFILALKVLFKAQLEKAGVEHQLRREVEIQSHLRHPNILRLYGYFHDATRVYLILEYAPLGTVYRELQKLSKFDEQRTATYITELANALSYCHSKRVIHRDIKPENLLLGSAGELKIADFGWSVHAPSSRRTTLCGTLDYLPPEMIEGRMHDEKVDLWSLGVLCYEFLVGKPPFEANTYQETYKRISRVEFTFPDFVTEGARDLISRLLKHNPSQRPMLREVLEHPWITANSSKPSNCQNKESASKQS

[8] = biological target: T2, Transcription intermediary factor 1-alpha (Homo sapiens) (UniProt O15164)
T2 sequence (whole entry): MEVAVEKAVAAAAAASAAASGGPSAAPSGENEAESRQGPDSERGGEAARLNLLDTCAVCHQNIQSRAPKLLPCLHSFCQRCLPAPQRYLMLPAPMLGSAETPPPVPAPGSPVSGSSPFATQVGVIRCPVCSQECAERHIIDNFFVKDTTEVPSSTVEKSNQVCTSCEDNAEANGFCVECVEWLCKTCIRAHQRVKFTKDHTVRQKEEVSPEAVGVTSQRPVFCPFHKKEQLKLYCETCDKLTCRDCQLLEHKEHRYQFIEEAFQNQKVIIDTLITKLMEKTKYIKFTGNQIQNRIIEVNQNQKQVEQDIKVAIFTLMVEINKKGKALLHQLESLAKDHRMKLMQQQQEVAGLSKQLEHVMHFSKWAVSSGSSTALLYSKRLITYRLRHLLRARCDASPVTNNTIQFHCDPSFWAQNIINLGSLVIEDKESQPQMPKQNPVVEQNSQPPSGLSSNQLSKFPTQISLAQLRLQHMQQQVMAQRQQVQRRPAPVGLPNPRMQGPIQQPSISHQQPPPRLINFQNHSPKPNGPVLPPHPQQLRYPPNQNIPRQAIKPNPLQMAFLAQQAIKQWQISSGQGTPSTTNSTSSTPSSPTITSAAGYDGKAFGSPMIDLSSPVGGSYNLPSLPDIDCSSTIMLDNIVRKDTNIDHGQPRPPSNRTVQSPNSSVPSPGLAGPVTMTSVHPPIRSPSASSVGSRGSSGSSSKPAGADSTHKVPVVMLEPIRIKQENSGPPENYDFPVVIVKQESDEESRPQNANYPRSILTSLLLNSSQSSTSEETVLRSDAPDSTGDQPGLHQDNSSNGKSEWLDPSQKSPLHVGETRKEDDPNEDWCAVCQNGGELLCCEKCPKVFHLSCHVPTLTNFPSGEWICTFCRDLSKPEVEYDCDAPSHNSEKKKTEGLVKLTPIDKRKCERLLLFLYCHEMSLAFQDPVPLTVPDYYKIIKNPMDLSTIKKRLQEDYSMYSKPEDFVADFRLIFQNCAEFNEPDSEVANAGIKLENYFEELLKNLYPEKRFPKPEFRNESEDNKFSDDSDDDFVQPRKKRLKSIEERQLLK

Chain of Mitogen-activated protein kinase 1 (Homo sapiens) (P28482 whole entry): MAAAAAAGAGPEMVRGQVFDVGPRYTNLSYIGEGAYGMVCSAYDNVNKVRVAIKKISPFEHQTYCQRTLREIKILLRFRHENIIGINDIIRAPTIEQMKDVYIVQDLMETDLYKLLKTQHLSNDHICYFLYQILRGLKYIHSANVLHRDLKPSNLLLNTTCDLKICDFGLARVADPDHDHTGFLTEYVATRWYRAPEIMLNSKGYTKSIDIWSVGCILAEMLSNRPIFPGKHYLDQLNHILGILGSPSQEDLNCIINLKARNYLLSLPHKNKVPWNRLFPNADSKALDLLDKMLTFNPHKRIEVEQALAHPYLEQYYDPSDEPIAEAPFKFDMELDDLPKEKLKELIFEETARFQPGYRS
Chain of Tyrosine-protein kinase ABL1 (Homo sapiens) (P00519 whole entry): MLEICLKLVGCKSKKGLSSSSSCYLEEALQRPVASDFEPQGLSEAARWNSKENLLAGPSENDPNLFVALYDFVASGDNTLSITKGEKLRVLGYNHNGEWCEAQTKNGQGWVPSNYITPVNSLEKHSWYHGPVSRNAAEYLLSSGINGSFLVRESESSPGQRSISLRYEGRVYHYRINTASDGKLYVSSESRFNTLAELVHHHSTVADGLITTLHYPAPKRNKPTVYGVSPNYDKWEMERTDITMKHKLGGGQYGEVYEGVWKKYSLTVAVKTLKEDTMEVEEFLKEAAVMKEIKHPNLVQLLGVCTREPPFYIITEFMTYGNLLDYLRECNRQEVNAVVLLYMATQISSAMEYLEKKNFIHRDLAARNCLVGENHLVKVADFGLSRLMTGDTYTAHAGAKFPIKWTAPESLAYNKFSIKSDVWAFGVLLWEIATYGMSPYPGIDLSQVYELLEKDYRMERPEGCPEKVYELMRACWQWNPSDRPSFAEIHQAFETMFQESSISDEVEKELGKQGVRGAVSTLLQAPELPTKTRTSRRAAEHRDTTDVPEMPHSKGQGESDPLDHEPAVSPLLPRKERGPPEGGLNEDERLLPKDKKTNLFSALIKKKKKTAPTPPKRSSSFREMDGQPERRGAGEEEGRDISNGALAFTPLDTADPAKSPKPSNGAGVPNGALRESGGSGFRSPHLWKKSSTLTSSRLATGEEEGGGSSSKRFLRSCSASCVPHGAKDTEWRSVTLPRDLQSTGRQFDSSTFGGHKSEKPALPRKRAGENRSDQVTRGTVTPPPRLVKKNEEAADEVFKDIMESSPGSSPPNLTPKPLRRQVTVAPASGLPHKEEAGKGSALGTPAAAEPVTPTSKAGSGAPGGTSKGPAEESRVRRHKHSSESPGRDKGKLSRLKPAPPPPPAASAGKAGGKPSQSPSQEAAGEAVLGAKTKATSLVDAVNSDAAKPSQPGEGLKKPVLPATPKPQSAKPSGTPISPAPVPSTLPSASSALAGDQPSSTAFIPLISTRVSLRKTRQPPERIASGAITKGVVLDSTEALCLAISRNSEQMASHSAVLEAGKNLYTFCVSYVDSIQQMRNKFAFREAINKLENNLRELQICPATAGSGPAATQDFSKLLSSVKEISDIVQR
Chain of Glycogen synthase kinase-3 beta (Homo sapiens) (P49841 whole entry, looked up): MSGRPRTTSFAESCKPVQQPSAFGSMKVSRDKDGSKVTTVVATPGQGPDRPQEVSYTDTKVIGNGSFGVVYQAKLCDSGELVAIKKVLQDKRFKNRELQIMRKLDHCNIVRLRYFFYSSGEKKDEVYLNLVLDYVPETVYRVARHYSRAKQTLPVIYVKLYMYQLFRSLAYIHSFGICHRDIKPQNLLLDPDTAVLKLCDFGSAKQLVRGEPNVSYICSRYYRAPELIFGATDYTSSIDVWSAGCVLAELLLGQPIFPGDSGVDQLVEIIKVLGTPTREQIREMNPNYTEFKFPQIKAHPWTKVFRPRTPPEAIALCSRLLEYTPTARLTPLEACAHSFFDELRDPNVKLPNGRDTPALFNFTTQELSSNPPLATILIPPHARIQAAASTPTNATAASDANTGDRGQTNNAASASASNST
Chain of Casein kinase I isoform delta (Homo sapiens) (P48730 whole entry, looked up, canonical isoform): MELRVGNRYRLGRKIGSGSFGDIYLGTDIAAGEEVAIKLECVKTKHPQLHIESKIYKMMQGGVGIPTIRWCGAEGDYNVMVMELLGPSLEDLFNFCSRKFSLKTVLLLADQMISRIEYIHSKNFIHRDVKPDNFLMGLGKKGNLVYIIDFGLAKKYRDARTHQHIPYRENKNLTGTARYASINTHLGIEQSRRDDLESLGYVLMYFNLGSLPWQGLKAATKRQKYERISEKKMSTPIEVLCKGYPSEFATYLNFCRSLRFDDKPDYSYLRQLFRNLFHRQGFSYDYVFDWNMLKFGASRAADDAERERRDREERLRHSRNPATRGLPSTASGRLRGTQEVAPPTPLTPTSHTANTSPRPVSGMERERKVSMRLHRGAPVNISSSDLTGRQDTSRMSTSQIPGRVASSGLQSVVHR

SMILES	ΔTm [1]	ΔTm [2]	ΔTm [3]	ΔTm [4]	ΔTm [5]	ΔTm [6]	ΔTm [7]	ΔTm [8]
Cn1c(=O)cc(N2CCC[C@@H](N)C2)n(Cc2cc(F)ccc2C#N)c1=O	0.09 °C	-1.94 °C	0.46 °C	-0.06 °C	-0.59 °C	0.52 °C	-0.72 °C	0.97 °C
CN1CCc2c(n(Cc3ccc(C(=O)NO)cc3)c3ccccc23)C1	0.24 °C	-1.44 °C	0.56 °C	-0.06 °C	-0.89 °C	0.14 °C	-0.37 °C	-1.21 °C
O=C(Nc1c(Cl)cncc1Cl)c1ccc(OC(F)F)c(OCC2CC2)c1	0.75 °C	-3.16 °C	0.32 °C	-0.3 °C	0.27 °C	0.36 °C	-2.31 °C	2.4 °C
CNCc1ccc(-c2cc3cc(F)cc(C(N)=O)c3o2)cc1	0.6 °C	-0.09 °C	1.2 °C	0.55 °C	0.51 °C	0.83 °C	-1.29 °C	0.67 °C
CC(C)(O)c1ccc(-c2nc3c(F)cc(F)cc3c(=O)[nH]2)cc1	1.34 °C	-1.77 °C	-0.55 °C	1.05 °C	-2.12 °C	-4.92 °C	-0.15 °C	-1.14 °C
Cn1c(=O)c2c(nc(N3CCNCC3)n2Cc2nnc(-c3ccc(Cl)c(Cl)c3)o2)n(C)c1=O	0.59 °C	-3.55 °C	0.01 °C	0.33 °C	-0.89 °C	0.1 °C	-0.39 °C	-0.46 °C
O=C(CCCCCCC(=O)Nc1ccc([C@H]2O[C@@H](CSc3nc(-c4ccccc4)c(-c4ccccc4)o3)C[C@@H](c3ccc(CO)cc3)O2)cc1)NO	-3.66 °C	-1.65 °C	-1.26 °C	0 °C	2.86 °C	-12.5 °C	2.82 °C	3.56 °C
Cc1cc(Cl)cc(-c2c3sc(CN4C(=O)C5C(C4=O)C5(C)C)cc3nn2C)c1OC1CCNCC1 (stereo not given)	0.34 °C	-5.5 °C	0.13 °C	-0.45 °C	-0.24 °C	-0.05 °C	-2.64 °C	-1.23 °C
O=C1Nc2ccccc2C2(CCN(CC(Cc3ccccc3)Nc3nc4ccc(F)cc4s3)CC2)N1 (stereo not given)	0.77 °C	-4.21 °C	-0.52 °C	-0.49 °C	-1.4 °C	-0.14 °C	-2.22 °C	0.18 °C
Cc1ccc(C(=O)Nc2ccc(S(=O)(=O)O)c3cc(S(=O)(=O)O)cc(S(=O)(=O)O)c23)cc1NC(=O)c1cccc(NC(=O)Nc2cccc(C(=O)Nc3cc(C(=O)Nc4ccc(S(=O)(=O)O)c5cc(S(=O)(=O)O)cc(S(=O)(=O)O)c45)ccc3C)c2)c1	0.88 °C	-5.41 °C	-2.98 °C	-1.4 °C	-0.55 °C	-0.68 °C	0 °C	-1.19 °C
CC1(C)CC[C@]2(C(=O)O)CC[C@]3(C)C(=CC[C@@H]4[C@@]5(C)C=C(O)C(=O)C(C)(C)[C@@H]5CC[C@]43C)[C@@H]2C1	0.5 °C	-3.51 °C	-0.16 °C	-1.03 °C	-1.79 °C	-3.78 °C	-4.25 °C	0.88 °C
CS(=O)(=O)c1ccc(Oc2cc(F)cc(C#N)c2)c2c1[C@H](O)C(F)(F)C2	0.43 °C	-2.67 °C	0.56 °C	-0.1 °C	0.06 °C	0.15 °C	-1.44 °C	0.31 °C
N=C(N)SCc1ccc(CN2C(=O)C(=O)c3cc(Br)cc(Br)c32)cc1	-4.26 °C	-11.4 °C	0 °C	-2.52 °C	-2.8 °C	-1.76 °C	-5.55 °C	0 °C
CC(=O)NCC(=O)N1CCC[C@@H]1B(O)O	0.26 °C	-0.72 °C	1.18 °C	-0.18 °C	-0.78 °C	0.14 °C	-1.86 °C	0.93 °C
O=C(O)CCNc1cc(N2CCc3ccccc3CC2)nc(-c2cccnc2)n1	0.76 °C	-1.28 °C	0.04 °C	0.2 °C	-0.02 °C	-0.29 °C	2.29 °C	-0.51 °C
O=C(NO)C(c1ccc(-c2ncc(C(F)(F)F)cn2)cc1)c1ccccc1F (stereo not given)	0.91 °C	-2.36 °C	0.08 °C	0.69 °C	-0.7 °C	0.1 °C	0.24 °C	-0.84 °C
Cc1nccn1CC1CCc2c(c3ccccc3n2C)C1=O (stereo not given)	0.4 °C	-1.31 °C	-0.09 °C	-0.21 °C	-0.4 °C	0.1 °C	-1.95 °C	0.35 °C
C[C@@H]1O[C@@H](CC(=O)O)CC2=C1C(=O)c1c(O)cccc1C2=O	0.53 °C	-3.04 °C	0.21 °C	-1.39 °C	-2.21 °C	-0.24 °C	-2.94 °C	-2.3 °C
C=CC(=O)Nc1cccc(-c2c[nH]cc2CN(C)CCN)c1	0.53 °C	-1.27 °C	0.4 °C	-0.04 °C	-1.22 °C	0.08 °C	-0.37 °C	-1.19 °C
CC(C)[C@H](NC(=O)[C@H](CCC(=O)O)NC(=O)[C@H](C)NC(=O)OC(C)(C)C)C(=O)N[C@H](C=O)CC(=O)O (Boc-AEVD-aldehyde)	0.28 °C	-2.26 °C	-0.28 °C	-0.09 °C	-1.03 °C	-0.49 °C	-1.35 °C	-0.84 °C
COc1ccc2c(c1)OC(C)(C)C(c1ccccc1)C2c1ccc(OCCN2CCCC2)cc1 (stereo not given)	-0.02 °C	-3.83 °C	-2.04 °C	-0.1 °C	0 °C	-2.68 °C	0.51 °C	-3.44 °C
O=c1[nH]c(N2CCC3(CC2)CN(CCO)c2cc(F)cc(F)c23)nc2c1CCCC2	0.43 °C	-3.2 °C	0.1 °C	-0.13 °C	-1.32 °C	0.22 °C	-0.79 °C	-1.21 °C
CCN(c1cc(-c2ccc(CN3CCOCC3)cc2)cc(C(=O)NCc2c(C)cc(C)[nH]c2=O)c1C)C1CCOCC1	0.22 °C	-1.59 °C	-0.42 °C	0.03 °C	0 °C	-4.86 °C	-1.94 °C	-2.54 °C
COc1cc2c(cc1OC)[C@H]1C[C@@H](O)[C@H](CC(C)C)CN1CC2	0.04 °C	1.89 °C	0.25 °C	-0.17 °C	-0.88 °C	0.59 °C	-0.72 °C	0.12 °C
CC(=O)N[C@@H](CC(=O)O)C(=O)N[C@@H](CCC(=O)O)C(=O)N[C@H](C(=O)N[C@@H](CC(=O)O)C(=O)CCl)C(C)C	0.1 °C	-2.64 °C	-0.35 °C	-0.06 °C	0.4 °C	-0.58 °C	-1.91 °C	-0.93 °C
CC(=Cc1cc(C)ccc1C=C(C)C(=O)NC(=N)N)C(=O)N=C(N)N	0.75 °C	-2.96 °C	-0.11 °C	0 °C	-0.1 °C	0.25 °C	-2.39 °C	-3.05 °C
CCc1c(C)nc(-c2ccc(Cl)s2)nc1Nc1ccc(CC(=O)O)cc1	0.97 °C	-2.77 °C	0.44 °C	-0.04 °C	0 °C	0.51 °C	-0.9 °C	1.46 °C
C[C@H](NC(=O)[C@H](Cc1ccccc1)NC(=O)OCc1ccccc1)C(=O)CF	0.31 °C	-2.33 °C	0.15 °C	0.19 °C	-0.61 °C	-0.19 °C	-0.86 °C	-1.01 °C
COCCOCCn1nc2c(c1C)-c1c(Cl)ccc3c1c(C)c(C(=O)O)n3CCCOc1cc(cc3c(F)c(Cl)ccc13)CCc1cc(nn1C)CSC2	-1.69 °C	-3.74 °C	-3.85 °C	-0.76 °C	0 °C	-1.31 °C	0.82 °C	-3.03 °C
CC(=O)N[C@@H](CC(C)C)C(=O)N[C@@H](CCC(=O)O)C(=O)N[C@H](C(=O)N[C@H](C=O)CC(=O)O)C(C)C (Ac-LEVD-aldehyde)	0.2 °C	-2.55 °C	-0.57 °C	0.25 °C	-2.05 °C	-0.12 °C	-1.87 °C	-2.52 °C
